According to the supplement of paper PMC10646978:
± gives the standard deviation.

Columns and labels:
Conditions in all cases: modulator concentration 10 µM
[1] = tested on: RAW-Dual (murine macrophage reporter line); assay: NF-kB reporter (SEAP) activity fold change vs agonist alone; higher = enhanced NF-kB activity
Method in brief: (§1)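 RAW-Dual murine macrophage reporter cells were seeded at 50 000 per well in 384-well plates and pre-incubated 1 hour at 37 °C with compound pin-transferred to 10 μM final. After 1 hour, a PRR agonist was added and cells incubated overnight. Supernatant NF-κB (SEAP, QUANTI-Blue, 620 nm absorbance) and IRF (Lucia luciferase, QUANTI-Luc, luminescence) signals were divided by the mean agonist-only control on the same plate to give fold change. Two replicate plates were averaged, with errors by propagation.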

[2] = tested on: RAW-Dual (murine macrophage reporter line); assay: IRF reporter (Lucia luciferase) activity fold change vs agonist alone; higher = enhanced IRF activity
Method in brief: as §1

[3] = tested on: RAW-Dual (murine macrophage reporter line); assay: viability score (confluency relative to resting cells, overnight) (fraction); higher = more viable, active = viable (0.7 or more)
Method in brief: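 RAW-Dual macrophages in 384-well plates were incubated overnight with compound, final concentration 10 μM. Confluency images from IncuCyte were processed in IncuCyte software into two masks covering all imaged wells. The viability score is each well's confluency relative to resting cells, and a compound met the cutoff when both masks exceeded 70% of resting cells.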

[4] = agonist: CpG ODN 1826 0.5 ug/mL

## CC(C)Sc1ccc(CC(=O)Nc2cnoc2)cc1
[1]; [4]
  NF-kB reporter: 0.869 ± 0.044
[1]; agonist: LPS 0.1 ug/mL
  NF-kB reporter: 1.01 ± 0.09
[1]; agonist: MPLA […]
  NF-kB reporter: 1.15 ± 0.095
[2]; agonist: 3'3'-cGAMP 10 ug/mL
  IRF reporter: 0.848 ± 0.051
[2]; agonist: LPS 0.1 ug/mL
  IRF reporter: 1.01 ± 0.24
[2]; agonist: MPLA […]
  IRF reporter: 1.1 ± 0.4
[3]
  viability score: 0.912 (active)

## O=C(CCN1C(=O)c2cccc([N+](=O)[O-])c2C1=O)Nc1ccc(Cl)cc1
[1]; [4]
  NF-kB reporter: 0.886 ± 0.073
[1]; agonist: LPS 0.1 ug/mL
  NF-kB reporter: 1.02 ± 0.058
[1]; agonist: MPLA […]
  NF-kB reporter: 0.899 ± 0.077
[2]; agonist: 3'3'-cGAMP 10 ug/mL
  IRF reporter: 0.848 ± 0.022
[2]; agonist: LPS 0.1 ug/mL
  IRF reporter: 1.4 ± 0.16
[2]; agonist: MPLA […]
  IRF reporter: 1.14 ± 0.23
[3]
  viability score: 1.01 (active)

## CC1(C)C(=O)C2CC3(O)C4=CC(=O)OC(c5ccoc5)C4(C)CCC3C(C)(C2=O)C1CC(=O)O (stereo unspecified)
[1]; [4]
  NF-kB reporter: 0.99 ± 0.056
[1]; agonist: LPS 0.1 ug/mL
  NF-kB reporter: 1.04 ± 0.064
[1]; agonist: MPLA […]
  NF-kB reporter: 1.01 ± 0.081
[2]; agonist: 3'3'-cGAMP 10 ug/mL
  IRF reporter: 0.997 ± 0.035
[2]; agonist: LPS 0.1 ug/mL
  IRF reporter: 1.51 ± 0.13
[2]; agonist: MPLA […]
  IRF reporter: 1.25 ± 0.14
[3]
  viability score: 0.996 (active)

## O=C(c1ccc(Cl)cc1)c1ccc(N2CCOCC2)c([N+](=O)[O-])c1
[1]; [4]
  NF-kB reporter: 0.696 ± 0.061
[1]; agonist: LPS 0.1 ug/mL
  NF-kB reporter: 1.04 ± 0.08
[1]; agonist: MPLA […]
  NF-kB reporter: 0.735 ± 0.044
[2]; agonist: 3'3'-cGAMP 10 ug/mL
  IRF reporter: 1.11 ± 0.027
[2]; agonist: LPS 0.1 ug/mL
  IRF reporter: 1.62 ± 0.24
[2]; agonist: MPLA […]
  IRF reporter: 1.41 ± 0.24
[3]
  viability score: 1 (active)

## Cl.Cl.Clc1ccc(Nc2nnc(Cc3ccncc3)c3ccccc23)cc1
[1]; [4]
  NF-kB reporter: 1.04 ± 0.15
[1]; agonist: LPS 0.1 ug/mL
  NF-kB reporter: 1 ± 0.24
[1]; agonist: MPLA […]
  NF-kB reporter: 1.14 ± 0.31
[2]; agonist: 3'3'-cGAMP 10 ug/mL
  IRF reporter: 0.628 ± 0.021
[2]; agonist: LPS 0.1 ug/mL
  IRF reporter: 1.12 ± 0.2
[2]; agonist: MPLA […]
  IRF reporter: 0.926 ± 0.14
[3]
  viability score: 0.979 (active)

## Cl.Cl.OCCN1CCN(CCCN2c3ccccc3Sc3ccc(C(F)(F)F)cc32)CC1
[1]; [4]
  NF-kB reporter: 0.972 ± 0.047
[1]; agonist: LPS 0.1 ug/mL
  NF-kB reporter: 0.893 ± 0.073
[1]; agonist: MPLA […]
  NF-kB reporter: 0.91 ± 0.05
[2]; agonist: 3'3'-cGAMP 10 ug/mL
  IRF reporter: 0.895 ± 0.042
[2]; agonist: LPS 0.1 ug/mL
  IRF reporter: 1.03 ± 0.15
[2]; agonist: MPLA […]
  IRF reporter: 0.947 ± 0.3
[3]
  viability score: 0.677 (inactive)

## O=C1CSC(=S)N1N=Cc1ccc(O)c([N+](=O)[O-])c1
[1]; [4]
  NF-kB reporter: 0.956 ± 0.091
[1]; agonist: LPS 0.1 ug/mL
  NF-kB reporter: 1.1 ± 0.11
[1]; agonist: MPLA […]
  NF-kB reporter: 0.97 ± 0.084
[2]; agonist: 3'3'-cGAMP 10 ug/mL
  IRF reporter: 1.04 ± 0.027
[2]; agonist: LPS 0.1 ug/mL
  IRF reporter: 1.75 ± 0.36
[2]; agonist: MPLA […]
  IRF reporter: 1.1 ± 0.17
[3]
  viability score: 0.994 (active)

## COc1cc2c(Oc3ccc4[nH]c(C)cc4c3F)ncnc2cc1OCCCN1CCCC1
[1]; [4]
  NF-kB reporter: 0.607 ± 0.097
[1]; agonist: LPS 0.1 ug/mL
  NF-kB reporter: 1.03 ± 0.052
[1]; agonist: MPLA […]
  NF-kB reporter: 1.09 ± 0.11
[2]; agonist: 3'3'-cGAMP 10 ug/mL
  IRF reporter: 0.927 ± 0.043
[2]; agonist: LPS 0.1 ug/mL
  IRF reporter: 1.22 ± 0.082
[2]; agonist: MPLA […]
  IRF reporter: 1.35 ± 0.12
[3]
  viability score: 1 (active)

## CC(=O)Oc1c(C)cc2sc3ccccc3c(=O)c2c1C
[1]; [4]
  NF-kB reporter: 1.06 ± 0.18
[1]; agonist: LPS 0.1 ug/mL
  NF-kB reporter: 0.87 ± 0.077
[1]; agonist: MPLA […]
  NF-kB reporter: 0.927 ± 0.095
[2]; agonist: 3'3'-cGAMP 10 ug/mL
  IRF reporter: 0.846 ± 0.032
[2]; agonist: LPS 0.1 ug/mL
  IRF reporter: 1.25 ± 0.12
[2]; agonist: MPLA […]
  IRF reporter: 1.2 ± 0.12
[3]
  viability score: 0.998 (active)

## CN1CCN(c2ccc(-c3cccc(NC(=O)COc4ccc(Cl)cc4)c3)nn2)CC1
[1]; [4]
  NF-kB reporter: 0.24 ± 0.029
[1]; agonist: LPS 0.1 ug/mL
  NF-kB reporter: 0.966 ± 0.053
[1]; agonist: MPLA […]
  NF-kB reporter: 0.891 ± 0.021
[2]; agonist: 3'3'-cGAMP 10 ug/mL
  IRF reporter: 0.572 ± 0.032
[2]; agonist: LPS 0.1 ug/mL
  IRF reporter: 0.946 ± 0.057
[2]; agonist: MPLA […]
  IRF reporter: 0.966 ± 0.081
[3]
  viability score: 0.97 (active)

## O=C(NCCCCNC(=O)c1cncc(Br)c1)c1cncc(Br)c1
[1]; [4]
  NF-kB reporter: 0.947 ± 0.053
[1]; agonist: LPS 0.1 ug/mL
  NF-kB reporter: 0.973 ± 0.095
[1]; agonist: MPLA […]
  NF-kB reporter: 0.907 ± 0.075
[2]; agonist: 3'3'-cGAMP 10 ug/mL
  IRF reporter: 0.946 ± 0.038
[2]; agonist: LPS 0.1 ug/mL
  IRF reporter: 1.37 ± 0.093
[2]; agonist: MPLA […]
  IRF reporter: 1.16 ± 0.24
[3]
  viability score: 0.991 (active)

## NC(=O)c1cccnc1
[1]; [4]
  NF-kB reporter: 0.89 ± 0.16
[1]; agonist: LPS 0.1 ug/mL
  NF-kB reporter: 0.878 ± 0.33
[1]; agonist: MPLA […]
  NF-kB reporter: 1.03 ± 0.13
[2]; agonist: 3'3'-cGAMP 10 ug/mL
  IRF reporter: 0.912 ± 0.034
[2]; agonist: LPS 0.1 ug/mL
  IRF reporter: 0.984 ± 0.22
[2]; agonist: MPLA […]
  IRF reporter: 0.934 ± 0.14
[3]
  viability score: 1 (active)

## CC(=O)Oc1cc(C(F)(F)F)ccc1C(=O)O
[1]; [4]
  NF-kB reporter: 0.977 ± 0.13
[1]; agonist: LPS 0.1 ug/mL
  NF-kB reporter: 1.05 ± 0.19
[1]; agonist: MPLA […]
  NF-kB reporter: 0.91 ± 0.053
[2]; agonist: 3'3'-cGAMP 10 ug/mL
  IRF reporter: 0.976 ± 0.03
[2]; agonist: LPS 0.1 ug/mL
  IRF reporter: 1.32 ± 0.32
[2]; agonist: MPLA […]
  IRF reporter: 1.21 ± 0.23
[3]
  viability score: 1 (active)
